Source: PubChem BioAssay
Nrf2 block = Nrf2 qHTS screen for inhibitors. Potency, µM (titrated, usually from 46 µM), usual class: inhibitors. 360,000 tested, 2.1% active. A549 ARE-Fluc reporter, luciferase luminescence, 18-24 h; further: nearly all actives have a fitted effect of over 60% in size
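Two sequential reads on A549 ARE_Fluc cells exposed to compound for 18-24 h: a CellTiter-Fluor fluorescence read for viability, then a luciferase luminescence read for Nrf2/ARE activity.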
A549 tox-1 = Nrf2 qHTS screen for inhibitors: counterscreen for cytotoxicity. AID 504648, 2011. A549 ARE-Fluc cells, CellTiter-Fluor viability, 18-24 h. 390,000 tested, 0.16% active. Potency, µM (highest dose often 46 µM), usual class: inhibitors
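A549 ARE-Fluc cells in 5% FBS OPTI-MEM, 5000 cells/well, rested 2 h then exposed to compounds in concentration-response for 18-24 h at 37 °C. Viability by CellTiter-Fluor fluorescence (Ex 405/Em 525) after 30 min; luciferase luminescence (BugLite, 15 min, RT) read afterwards.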
Nrf2 ARE act = qHTS of Nrf2 Activators; 410,000 tested, 0.31% active; Potency, µM (series often up to 46.1 µM), most hits filed as activators; AREc32 ARE-luciferase reporter (MCF7-derived line), luminescence, 24 h; further: nearly all actives have a fitted effect of over 65% in size
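Steps: seed AREc32_Fluc cells (1000/well, 5% FBS OPTI-MEM); incubate overnight at 37 deg C; add 23 nL compound; incubate 24 hr; add Steady-Glo; hold 30 min RT; read luminescence.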
miR-21 reporter = qHTS Assay for Modulators of miRNAs and/orActivators of miR-21 | AID 2288, 2010 | Potency, µM (series often up to 38.3 µM), hits mostly activators | 340,000 tested, under 10 active | HeLa miR-21 FLuc reporter, luciferase, 48 h;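 further: miR-21 action dims this reporter so a rising signal means less miR-21 action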
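HeLa miR-21-FLuc reporter line, endogenous miR-21; 2000 cells/well in DMEM/10% FBS; compound titration up to ~40uM final, 48 h, 37 degree Celsius; luciferase detection reagent, 15 min lysis, CCD luminescence.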
TCR activator = Activators of T cell receptors: qHTS campaign; primary human leukocytes, anti-CD3, IL-2 HTRF, 48 h; Potency, µM (doses to about 9.22 µM), most hits filed as activators; 330,000 tested, under 10 active
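Using a-CD3 beads without co-stimulation, primary human leukocytes were exposed to compounds for 48 hr. An HTRF IL-2 kit measured the cytokine, with europium-to-d2 energy transfer producing emission at 665nm upon 320nm excitation.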
ClpP mod = qHTS Assay for Activators of ClpP. purified B. subtilis ClpP, FRET peptide cleavage, 20 min. AID 651965, 2013. 340,000 tested, 1.9% active. Potency, µM (titrated, usually from 57.5 µM). ATP-dependent Clp protease proteolytic subunit (Bacillus subtilis (strain 168)), P80244; active means well fitted falling curve with a large enough effect; inconclusive means small, poorly fitted or top-dose-only effect; inactive means no such curve, though single readings can be large or run the other way; further: the source files actives as falling curves though it sought activators and does not explain the sign; nearly all actives have a fitted effect of over 65% in size
Target sequence (P80244 whole entry, looked up): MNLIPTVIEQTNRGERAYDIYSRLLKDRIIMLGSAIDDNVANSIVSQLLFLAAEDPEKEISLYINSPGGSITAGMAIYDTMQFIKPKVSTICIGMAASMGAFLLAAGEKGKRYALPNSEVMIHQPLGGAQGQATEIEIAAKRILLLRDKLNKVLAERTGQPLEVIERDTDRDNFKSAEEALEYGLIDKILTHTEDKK
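Purified B. subtilis ClpP, 10 microg/mL final in Tris/HCl pH8 with KCl, BSA, glycerol and Tween-20, cleaved an Abz/nitrotyrosine-quenched decapeptide. Fluorescence (ex 320, em 430) was read at 0 and 20 min at room temperature. Delta was normalized to 5.8 microM ADEP and DMSO/no-enzyme controls.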
FLuc counter 3 = Nrf2 qHTS screen for inhibitors: Purified Fluc Biochemical Counterscreen for Hit Validation. purified firefly luciferase, luminescence inhibition. Potency, µM (highest dose often 57.5 µM), most hits filed as inhibitors. 1,400 tested, 4% active. AID 720522, 2013. shares compounds with Nrf2 block; further: nearly all actives have a fitted effect of over 65% in size
A549 tox-2 = Nrf2 qHTS screen for inhibitors: A549 ARE-Fluc Cytotoxicity Counterscreen for Hit Validation | shares compounds with Nrf2 block | A549 ARE-Fluc cells, cytotoxicity counterscreen | Potency, µM (series often up to 46.1 µM), most hits filed as inhibitors | 1,400 tested, 2% active | AID 720523, 2013;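 further: cells exposed to compounds for 18 to 24 hours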
ARE-Fluc inh = Nrf2 qHTS screen for inhibitors: Nrf2 A549 ARE-Fluc Confirmation Assay for Hit Validation. shares compounds with Nrf2 block. A549 ARE-firefly luciferase reporter, luminescence. Potency, µM (highest dose often 46.1 µM), most hits filed as inhibitors. 1,400 tested, 74% active; further: nearly all actives have a fitted effect of over 65% in size
A number is an active result; - = inactive; ? = inconclusive; . = not tested or not shown. Shown are actives, neighbours in structure and some others; about 3.7% of the full set was active somewhere. Unless noted, the call rests on the fitted dose curve; in most records, active means well fitted curve in the direction sought with a large enough effect; inconclusive means small, poorly fitted or top-dose-only effect, or another doubt; inactive means no such curve, though single readings can be large; an effect the other way counts as inactive or inconclusive.

SMILES | Nrf2 block | A549 tox-1 | Nrf2 ARE act | miR-21 reporter | TCR activator | ClpP mod | FLuc counter 3 | A549 tox-2 | ARE-Fluc inh
COc1ccc(CCNc2ncnc3onc(C)c23)c(OC)c1 | ? | - | - | - | . | - | . | . | .
Cc1cc(O)c(C(c2cccc(F)c2)N2CCC(C)CC2)c(=O)n1Cc1ccco1 (centres undefined) | . | - | - | - | . | - | . | . | .
Cc1c(NCc2ccncc2)cccc1C(=O)O | - | - | - | - | - | - | . | . | .
CCCNC(=O)Cn1nc(-c2ccc(C)cc2)c2cnc3ccc(CC)cc3c21 | - | - | - | - | . | - | . | . | .
NC(=O)c1c(-c2ccc(Cl)cc2Cl)csc1NC(=O)Cc1ccccc1 | 2.6µM | - | - | - | - | - | - | - | 5.2µM
C[C@@H]1C[C@H]2[C@@H]3CCC4=CC(=O)C=C[C@]4(C)[C@@]3(F)[C@@H](O)C[C@]2(C)[C@@]1(O)C(=O)CO | 0.0046µM | - | - | . | - | - | - | - | 0.0052µM
CCc1cnc2c(c1SCC(=O)Nc1cc(Cl)ccc1OC)c(=O)n(C)c(=O)n2C | . | - | - | - | . | - | . | . | .
COc1ccccc1N1C(=O)C2CCC(c3ccccc3)CC2C1=O (centres undefined) | - | - | - | - | - | - | . | . | .
CCOc1cc(Cl)c(S(=O)(=O)n2cc(C)nc2CC)cc1Cl | 8.2µM | - | - | - | . | - | - | - | 8.2µM
Cc1c(C(=O)N2CCN(c3ccccn3)CC2)oc2c(F)cccc12 | ? | - | - | - | - | . | . | . | .
O=C(OCCOc1ccc(Cl)cc1)c1cc(S(=O)(=O)N2CCCCC2)ccc1N1CCOCC1 | 8.2µM | - | - | . | - | ? | - | - | 8.2µM
O=c1oc2ccccc2cc1-c1csc(Cc2nc(-c3ccc(Br)cc3)cs2)n1 | 2.9µM | - | - | - | - | - | - | - | .
CCCCCCCCCCCCCCCC(=O)Nc1ccn(C2OC(CO)C(O)C2O)c(=O)n1 (centres undefined) | ? | - | - | . | - | - | - | - | 0.82µM
C[C@@H]1C[C@H]2[C@@H]3CCC4=CC(=O)C=C[C@]4(C)[C@@]3(F)[C@@H](O)C[C@]2(C)[C@H]1C(=O)CO | 0.018µM | - | - | - | - | - | - | - | 0.015µM
COc1ccc(NS(=O)(=O)c2ccc(OC)c(N(C)S(=O)(=O)c3ccc(Cl)cc3)c2)cc1 | 7.3µM | ? | - | - | - | - | - | ? | 8.2µM
COc1ccc(NC(=O)COc2ccc(N(C)S(=O)(=O)c3ccc(Cl)cc3)cc2)cc1OC | 9.2µM | - | - | . | - | - | - | - | 6.5µM
COc1ccc(/C=N/NS(=O)(=O)c2ccc(C)cc2)cc1OC(=O)c1ccc(C)cc1 | 5.2µM | - | - | - | - | - | - | - | .
CCCN1CNc2c(c(=O)[nH]c(=S)n2CCc2cc(C)cc(C)c2)C1 | - | - | . | . | . | - | . | . | .
